Most compounds without a hit are left out; they make up all but 1.2% or so of the library.
NPSR antag = blocks cAMP signaling of the human neuropeptide S receptor | AID 1461 | Potency, µM (doses to about 38.3 µM), for inactives: at the top dose activity change, negative = inhibition, hits mostly inhibitors | Q6W5P4 | CHO-NPSR cells, cAMP TR-FRET, antagonist mode | hit rate 1% among 220,000; also: nearly all actives have a fitted effect of over 50% in size
Target sequence (Q6W5P4 whole entry, looked up): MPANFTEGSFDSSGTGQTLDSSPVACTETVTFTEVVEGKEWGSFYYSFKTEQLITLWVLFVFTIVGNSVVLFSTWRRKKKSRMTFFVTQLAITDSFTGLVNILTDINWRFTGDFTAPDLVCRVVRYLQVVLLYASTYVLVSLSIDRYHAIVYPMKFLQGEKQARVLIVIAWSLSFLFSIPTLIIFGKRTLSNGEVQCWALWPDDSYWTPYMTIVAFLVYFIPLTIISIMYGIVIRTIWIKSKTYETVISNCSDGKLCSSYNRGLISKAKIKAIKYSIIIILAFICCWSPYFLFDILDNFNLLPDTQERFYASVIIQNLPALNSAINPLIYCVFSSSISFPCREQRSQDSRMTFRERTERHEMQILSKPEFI
TrxR1 substrate = is turned over as a substrate by rat TrxR1; Potency, µM (highest dose often 114 µM), inactives show at the highest dose activity change, negative = substrate turnover; AID 588456; O89049; hit rate 0.01% among 390,000; purified TrxR1 substrate turnover, NADPH consumption readout; also: nearly all actives have a fitted effect of over 50% in size
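Rat TrxR1, dispensed at 90 nM, was prereduced with 400 uM NADPH (final) for 5 min at ~22 deg C, then incubated with compound 15 min before 400 uM selenite. A first-read NADPH fluorescence drop versus no-compound background flagged substrates.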
GALK inh = inhibitors of human galactokinase; P51570; Purified GALK, Kinase-Glo residual ATP luminescence; Potency, µM (top dose mostly 57.5 µM), inactives show top-dose activity change, negative = inhibition, hits mostly inhibitors; hit rate 0.007% among 270,000; AID 1868
Target sequence (P51570 whole entry, looked up): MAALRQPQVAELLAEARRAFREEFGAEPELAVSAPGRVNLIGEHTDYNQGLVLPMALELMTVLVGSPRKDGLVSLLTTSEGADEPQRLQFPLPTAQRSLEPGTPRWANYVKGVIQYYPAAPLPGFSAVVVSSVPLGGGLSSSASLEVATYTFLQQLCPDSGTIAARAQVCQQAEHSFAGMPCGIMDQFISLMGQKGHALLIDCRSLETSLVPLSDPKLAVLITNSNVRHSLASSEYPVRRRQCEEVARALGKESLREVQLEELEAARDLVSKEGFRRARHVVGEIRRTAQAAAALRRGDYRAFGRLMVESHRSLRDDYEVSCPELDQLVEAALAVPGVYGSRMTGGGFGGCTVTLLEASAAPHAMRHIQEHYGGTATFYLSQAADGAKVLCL
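Kinase-Glo Plus luminescence measured ATP left after a 1 h room-temperature reaction. The reaction used 5 nM GALK, 100 uM galactose and 35 uM ATP at pH 8.0 (20 mM HEPES, 5 mM MgCl2, 60 mM NaCl, 1 mM DTT, 0.01% BSA).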
TrxR1 inh = rat TrxR1 inhibition; O89049; Potency, µM (top dose mostly 114 µM), inactives show at the top dose activity change, negative = inhibition, usual class: inhibitors; hit rate 1% among 390,000; AID 588453; recombinant rTrxR1, NADPH fluorescence consumption, selenite substrate; also: nearly all actives have a fitted effect of over 65% in size
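Rat TrxR1 (90 nM in the dispensed reagent) was pre-reduced with 400 uM NADPH for 5 min at room temperature, then incubated with compound for 15 min. After 400 uM selenite was added, NADPH fluorescence (Ex 340/Em 450 nm) was followed for 8 min.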
* hit, by the source's call; ? = inconclusive; · = no result given; ! = not confirmed by another sample; [ ] = remark or other dose. Calls follow the shape of the dose curve; as a rule, active = well fitted curve in the direction sought with a large enough effect; inconclusive = small, poorly fitted or top-dose-only effect, or another doubt; inactive = no such curve, though single readings can be large; an effect the other way counts as inactive or inconclusive. % is scaled to controls: 0 for no effect and ±100 for the full control effect; potency is read from the fitted curve at half-maximal effect.

SMILES | NPSR antag | TrxR1 substrate | GALK inh | TrxR1 inh
Cc1cc(N2CCOCC2)n2ncc(-c3ccc(Cl)cc3)c2n1 | 15.0% | 157.0% | -0.6% | 72.5%
CCN(c1ccc(C)cc1)S(=O)(=O)c1nnc(NC(=O)C2CCCCC2)s1 | · | 72.5% | · | 74.0%
CC(C)(C)n1ncc2c(=O)n(Cc3cccc(-c4ccccc4)c3)cnc21 | · | -2.9% | · | 1.8%
Cc1c(NC(=O)c2ccc(-c3cccc([N+](=O)[O-])c3)o2)cccc1-c1nc2cc(Cl)ccc2o1 | · | 1.1% | · | ?
CCc1ccc2n(-c3ccc(OC)cc3)c([S-])c(C(=O)Nc3cc(C)cc(C)c3)[n+]2c1 | 10µM* | 7.1% | -0.8% | 22.0%
CCSc1nnc(NC(=O)C2CSC3(C)CCC(=O)N23)s1 (stereo unspecified) | · | 1.3% | · | 13.6%
CCOC(=O)C1=C(Cc2ccc(Cl)cc2)C(=O)c2ccccc2C1=O | ? | 5.9% | -0.4% | 10µM*
COc1ccc(-c2cc(C(F)(F)F)nc(SCCC(=O)Nc3cc(C)ccc3O)n2)cc1 | · | 8.4% | · | 1.8%
CC1=C(C#N)C(=O)NC(=O)/C1=C\c1ccc(-c2cc(C)c(C)cc2[N+](=O)[O-])o1 | -42.3% | -0.4%[57.1 µM] | -1.8% | 14.1µM*
O=C1NC(=O)/C(=C\c2ccc(N3CCOCC3)o2)N1 | -28.6% | -22.4% | 0.4% | 8.91µM*
CCCCCCCCN1[C@@H](CC(=O)OC)c2ccc(/C=C/C(=O)OC)cc2S1(=O)=O | · | -5.0% | · | 15.9%
C=C[C@@H]1c2cc(C)ccc2N(S(=O)(=O)c2ccc(C)cc2)[C@H](c2ccc(C(=O)OC)cc2)C1(C#N)C#N | · | 8.1% | · | 22.4%
CCN(CC)C(=O)N1CCN(/[N+]([O-])=N/Oc2ccc([N+](=O)[O-])cc2[N+](=O)[O-])CC1 | · | -7.9% | · | 22.4µM*
Cc1cc(N2CCOCC2)nc2ccc(NC(=S)NC(C)C)cc12 | · | 10.5% | 2.2% | -13.5%
CNCC(O)COc1cccc(OC)c1 (stereo unspecified) | 7.1% | -3.9%[57.1 µM] | 0.9% | -69.1%
C/C(=C\c1ccc(C)o1)C(=O)c1c(C)cc(C)[nH]c1=O | 24.6% | -9.3% | -1.4% | 50.1µM*
O=C(O)CCCCn1c(SCc2cc(=O)n3cc(Cl)ccc3n2)nc2ccsc2c1=O | -4.8% | 3.9%[57.1 µM] | · | -8.2%
Cc1cccc(NC(=O)CSc2nc(-c3ccccc3)cc(=O)[nH]2)c1C | · | -6.5%[57.1 µM] | · | 0.2%[57.1 µM]
Cc1c(CC(=O)N2CCN(C(=O)C3COc4ccccc4O3)CC2)c(=O)oc2cc(O)ccc12 (stereo unspecified) | · | 870.5% | 5.8% | 89.1µM*
COc1ccc(C(=O)/C=C/C(=O)N(CC(=O)NC2CCCCC2)Cc2ccccc2)c(O)c1 | ? | 7.5% | 4.3% | 3.16µM*
COc1ccc(NC2=C(Cl)C(=O)N(c3ccccc3)C2=O)c(OC)c1 | -34.1% | 2.3% | -2.3% | 12.6µM*
CCOc1ccc(-c2nnc(Nc3ccc(S(N)(=O)=O)cc3)c3ccccc23)cc1 | · | 0.7% | · | -0.2%
CCN(CC)C(=O)CSc1nc(-c2ccc(C)cc2)nc2c1Cc1c(CO)cnc(C)c1O2 | · | -4.6% | · | 20µM*
COc1cc2cc(CN(Cc3nnnn3Cc3ccco3)C3CCCCC3)c(=O)[nH]c2cc1OC | 1.2%[46.1 µM] | 23.8% | 0.7% | 11.2µM*
Cc1ccc(CNC(=O)CN2C(=O)COc3ccc(S(=O)(=O)Nc4ccccc4)cc32)cc1 | · | -5.5% | · | 15.0%
SMILES | NPSR antag | TrxR1 substrate | GALK inh | TrxR1 inh
Cc1ccc(NC(=S)c2ccncc2)c(C)c1 | · | 6.5% | 6.7% | 20µM*
CCOc1cc(NC(=S)NCCCN2CCOCC2)c(OCC)cc1NC(=O)CC(C)C | 1.2%[46.1 µM] | 1.2%[57.1 µM] | -3.5% | 22.4µM*
COc1ccc(C(=O)n2nnc3ccccc32)cc1OC | -23.4% | -5.6% | · | 3.16µM*
Nc1ccc(/C=C/c2ccc3cccnc3c2)cc1 | · | 0.3%[0.0914 µM] | · | 2.8%
O=C1NC(=O)C(c2ccccc2[N+](=O)[O-])=C1Nc1ccc(O)c(Cl)c1 | -25.9%[46.1 µM] | -2.6%[57.1 µM] | · | 2.67µM*!
COc1ccc(N2CCN(Cc3nnc(-c4cccc(Br)c4)o3)CC2)cc1 | · | -3.5% | · | 7.5%
O=C(CCNc1cc(Cl)cc(Cl)c1)c1cccs1 | -18.5%[46.1 µM] | 3.1% | 5.1% | 28.2µM*
CCc1cccc(C)c1NC(=O)c1ccoc1C | -3.1%[46.1 µM] | -1.4% | 1.8% | 20µM*
CCCc1cc(=O)oc2cc(C)cc(OCC(=O)Nc3ccc(S(N)(=O)=O)cc3)c12 | · | -4.7% | -0.7% | 20µM*
CCOc1ccc(CNC(=O)CCS(=O)(=O)c2cc3c4c(c2)CCN4C(=O)CC3)cc1OC | · | -0.5%[57.1 µM] | · | 9.6%[57.1 µM]
O=c1c2oc3ccccc3c2[nH]c(=S)n1-c1ccc(F)cc1 | 10µM* | 0.2% | -1.4% | ?
O=C(Nc1ccc(Cl)c(Cl)c1)Nc1ccc(N2CCCC2)c(S(=O)(=O)Nc2ccccc2Cl)c1 | -58.0% | 1.2% | -1.0% | 8.8%
Cc1ccc2c(c1C)NC(=O)CC2c1ccc(Cl)cc1Cl (stereo unspecified) | · | -7.0% | · | -8.5%
CNCC(O)COc1ccccc1 (stereo unspecified) | 0.4%[46.1 µM] | -3.9% | -2.8% | 70.8µM*
CS(=O)(=O)c1ncc(Cl)c(C(=O)Nc2ccc3ccccc3c2)n1 | 10µM* | 7.7% | 3.3% | 12.6µM*
O=C(Nc1ccc(OCC(F)(F)C(F)F)c(C(F)(F)F)c1)c1ccccc1 | · | -7.2% | · | 16.5%
CC(=O)Nc1cccc(C(=O)/C=C/c2ccc(/C=C/C(=O)c3cccc(NC(C)=O)c3)cc2)c1 | -16.2% | · | 0.0% | ·
O=C(Nc1ccc2cn[nH]c2c1)c1c(Cl)cccc1Cl | -9.5%[46.1 µM] | -9.6% | 0.3% | -7.0%
CC1=C(C(=O)OCc2ccc3nsnc3c2)N2C(=O)[C@@H](NC(=O)OCc3ccc4nsnc4c3)[C@H]2SC1 | · | 4.3% | · | ?
N#CC1=C(N)C(C#N)(C#N)C2(C(=O)Nc3ccccc32)C2CCCC=C12 (stereo unspecified) | -14.7%[46.1 µM] | -7.0% | 0.8% | 56.2µM*
O=C(CCS(=O)(=O)c1nc(-c2cccs2)cc(C(F)(F)F)n1)Nc1ccc(Br)cc1 | · | 5.3%[2.29 µM] | · | -12.2%
CC(=O)Oc1ccccc1C(=O)Nc1ccccc1 | · | 6.1%[57.1 µM] | · | 1.4%[57.1 µM]
N#Cc1c(-c2ccccc2)cc(-c2ccccc2)nc1SCC(O)CS(=O)(=O)Cc1ccccc1 (stereo unspecified) | · | -3.0% | · | -2.1%
Cc1ccccc1OCc1nc(-c2ccc(NC(=O)c3ccc4c(c3)OCO4)cc2)no1 | 10µM* | 10.2%[57.1 µM] | 0.4% | 16.8%[57.1 µM]
Cc1ccccc1CS(=O)(=O)Cc1ccc(C(=O)NCc2ccccn2)o1 | -7.5%[46.1 µM] | -2.9% | -1.0% | 50.1µM*
COc1ccc(C2NN=C(c3c[nH]c4ccccc34)C2O)cc1 (stereo unspecified) | · | 4.1%[57.1 µM] | 0.3% | 15.1%[2.29 µM]
CCCCNc1c2c(nc3c(-c4ccccc4)c(C)nn13)CCC2 | 10µM* | 64.2% | 1.5% | 39.2%
CCS(=O)(=O)c1ncc(Cl)c(C(=O)Nc2ccc(S(=O)(=O)N3CCCC(C)C3)cc2)n1 (stereo unspecified) | · | -1.9% | 0.9% | 2.51µM*
CC1(C)CC(=O)C2=C(C1)OC(N)=C(C#N)C21CCC2(CC1)OCCO2 | -3.7%[46.1 µM] | 14.8% | -1.0% | 8.91µM*

Assay outcomes deposited in PubChem BioAssay by National Center for Advancing Translational Sciences (NCATS).
